Data as given in the supplement of paper PMC12350171.
Counter-ions that a name gives are not always drawn. A number with no mark means an inactive call.

Tests used:
Conditions in all cases: 20 µM
[1] = system: Salmonella enterica typhimurium; assay: growth AUC normalised to DMSO control (fraction of control); higher = less growth inhibition, active = hit call of the paper
Procedure, shortened: (§1)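 Pathogens passaged twice anaerobically were inoculated at a starting OD578 of 0.01 into pre-reduced mGAM plates with drug at 20 μM and 1% DMSO, sealed with breathable membranes. Haemophilus parainfluenzae medium was supplemented with hemin and NAD. OD578 was read hourly for 24 h, with three biological replicates. Growth-curve AUC was computed by the trapezoidal rule up to the exponential-to-stationary transition and normalised to DMSO controls on the same plate.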

Shigella flexneri = assay: as above
Procedure, shortened: as §1

Vibrio cholerae = assay: as above
Procedure, shortened: as §1

[2] = system: Yersinia pseudotuberculosis; assay: as above
Procedure, shortened: as §1

P. vulgatus RND KO = assay: growth AUC normalised to DMSO control (median) (fraction of control); higher = less growth inhibition, active = hit call of the paper
Procedure, shortened: (§2)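 In 96-well plates of mGAM seeded at OD578 0.01, strains that had been passaged twice overnight without oxygen were exposed to approved-drug library compounds at 20 μM with 1% DMSO. Hourly OD578 readings were taken for 24 h in an anaerobic incubator. The trapezoidal-rule area under the curve, with curves truncated at entry into stationary phase, was expressed relative to same-plate vehicle wells as the median of three biological replicates.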

P. vulgatus WT = assay: as above
Procedure, shortened: as §2

[3] = system: S. enterica typhimurium WT; assay: as above
Procedure, shortened: as §2

[4] = system: S. enterica typhimurium tolC KO; assay: as above
Procedure, shortened: as §2
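For growth AUC normalised to DMSO control (median) in this document: active when median AUC fell below 0.1.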

Row | SMILES | growth AUC normalised to DMSO control [1] | growth AUC normalised to DMSO control (Shigella flexneri) | growth AUC normalised to DMSO control (Vibrio cholerae) | growth AUC normalised to DMSO control [2] | growth AUC normalised to DMSO control (P. vulgatus RND KO) | growth AUC normalised to DMSO control (P. vulgatus WT) | growth AUC normalised to DMSO control [3] | growth AUC normalised to DMSO control [4]
1 | Cc1ccc(NC(=O)c2ccc(CN3CCN(C)CC3)cc2)cc1Nc1nccc(-c2cccnc2)n1 [Imatinib] | 1.03 | 1.06 | 1.12 | 0.991 | 1.12 | 1.09 | 1.03 | 0.259
2 | Nc1nc(=O)n([C@@H]2CS[C@H](CO)O2)cc1F [(-) Emtricitabine] | 0.995 | 0.961 | 0.993 | 0.981 | 0.983 | 0.986 | 0.998 | 0.993
3 | CN1CCN(CC(=O)N2c3ccccc3C(=O)Nc3cccnc32)CC1 [Pirenzepine dihydrochloride] | 0.993 | 1 | 0.988 | 1.01 | 1 | 0.98 | 0.999 | 1
4 | Cc1nccn1CC1CCc2c(c3ccccc3n2C)C1=O (stereo not drawn) [Ondansetron hydrochloride] | 1.01 | 1.04 | 1.01 | 1 | 1.01 | 1.04 | 1 | 0.984
5 | CN1CCN(C2=Nc3ccccc3Oc3ccc(Cl)cc32)CC1 [Loxapine succinate] | 1 | 0.992 | 0.907 | 1.01 | 0.612 | 0.478 | 1.01 | 0.96
6 | CN(C)CCCOc1nn(Cc2ccccc2)c2ccccc12 [Benzydamine hydrochloride] | 1 | 0.958 | 0.892 | 0.991 | 0.993 | 1.01 | 0.988 | 0.959
7 | OC(CCN1CCCCC1)(c1ccccc1)C1CCCCC1 (stereo not drawn) [Trihexyphenidyl-D,L hydrochloride] | 1 | 0.996 | 0.961 | 1.02 | 1.02 | 1.04 | 1.01 | 0.986
8 | CCC(C)(CN(C)C)OC(=O)c1ccccc1 (stereo not drawn) [Amyleine hydrochloride] | 0.992 | 0.989 | 0.989 | 1.01 | 0.995 | 1.01 | 0.983 | 1.01
9 | CCn1cc(C(=O)O)c(=O)c2ccc(C)nc21 [Nalidixic acid sodium salt] | 0.594 (active) | 0.111 (active) | 0.035 (active) | 0.052 (active) | 0.985 | 0.969 | 0.105 | 0.0195 (active)
10 | Nc1cc(-c2ccncc2)c[nH]c1=O [Amrinone] | 1.01 | 1.06 | 1.07 | 1 | 1.05 | 1.06 | 1 | 1.02
11 | C[C@H](O)C(=O)Nc1c(I)c(C(=O)NC(CO)CO)c(I)c(C(=O)NC(CO)CO)c1I [Iopamidol] | 1.03 | 1.08 | 1.07 | 1.03 | 1.08 | 1.08 | 1.01 | 1.01
12 | COCCCC/C(=N\OCCN)c1ccc(C(F)(F)F)cc1 [Fluvoxamine maleate] | 0.992 | 0.974 | 0.943 | 0.993 | 0.968 | 0.963 | 0.991 | 0.957
13 | CC(=O)OCC(=O)[C@@]1(O)CC[C@H]2[C@@H]3CCC4=CC(=O)CC[C@]4(C)[C@H]3[C@@H](O)C[C@@]21C [Cortisol acetate] | 1.03 | 0.997 | 1 | 1 | 1 | 1.03 | 1.01 | 1
14 | CC(C(=O)O)c1cccc(Oc2ccccc2)c1 (stereo not drawn) [Fenoprofen calcium salt dihydrate] | 0.995 | 0.924 | 0.945 | 0.987 | 0.99 | 0.983 | 1 | 0.995
15 | CC1(C)NC(=O)N(c2ccc([N+](=O)[O-])c(C(F)(F)F)c2)C1=O [Nilutamide] | 0.928 | 0.977 | 0.957 | 1 | 0.964 | 0.952 | 0.992 | 0.999
16 | O=C(O)c1cn(-c2ccc(F)cc2)c2cc(N3CCNCC3)c(F)cc2c1=O [Sarafloxacin] | 0.0114 (active) | 0.0236 (active) | 0.0367 (active) | 0.0409 (active) | 0.0128 (active) | 0.0174 (active) | 0.00503 (active) | 0.0079 (active)

Row | SMILES | growth AUC normalised to DMSO control [1] | growth AUC normalised to DMSO control (Shigella flexneri) | growth AUC normalised to DMSO control (Vibrio cholerae) | growth AUC normalised to DMSO control [2] | growth AUC normalised to DMSO control (P. vulgatus RND KO) | growth AUC normalised to DMSO control (P. vulgatus WT) | growth AUC normalised to DMSO control [3] | growth AUC normalised to DMSO control [4]
17 | CC(=O)Nc1c(I)c(C(=O)N[C@H]2C(O)O[C@H](CO)[C@@H](O)[C@@H]2O)c(I)c(N(C)C(C)=O)c1I (stereo partly drawn) [Metrizamide] | 1.01 | 0.985 | 0.988 | 1.01 | 1 | 1.01 | 1.02 | 1.01
18 | CC(C)(Oc1ccc(Cl)cc1)C(=O)O [Clofibric acid] | 0.995 | 1 | 0.986 | 0.996 | 0.998 | 1.01 | 0.996 | 1
19 | CC(C)(C)C(=O)OCOC(=O)[C@@H]1N2C(=O)[C@@H](/N=C/N3CCCCCC3)[C@H]2SC1(C)C [Pivmecillinam hydrochloride] | 0.0179 (active) | 0.0752 (active) | 0.956 | 0.0551 (active) | 1.01 | 1.03 | 0.158 | 0.145
20 | Clc1ccc(C(Cn2ccnc2)OCc2ccsc2Cl)c(Cl)c1 (stereo not drawn) [Tioconazole] | 0.986 | 0.984 | 0.909 | 1.07 | 0.932 | 0.929 | 1 | 0.903
21 | N[C@@H](Cc1cc(I)c(Oc2cc(I)c(O)c(I)c2)c(I)c1)C(=O)O [(L) Thyroxine] | 1.01 | 1.02 | 1.03 | 1.02 | 0.994 | 1.06 | 1.02 | 0.983
22 | C[C@@H]1C[C@H]2[C@@H]3C[C@H](F)C4=CC(=O)C=C[C@]4(C)[C@@]3(Cl)[C@@H](O)C[C@]2(C)[C@H]1C(=O)COC(=O)C(C)(C)C [Clocortolone pivalate] | 1.03 | 1.06 | 1.12 | 1.05 | 0.0165 (active) | 0.0896 (active) | 1.01 | 1.04
23 | C=C1c2cccc(O)c2C(O)=C2C(=O)[C@]3(O)C(O)=C(C(N)=O)C(=O)[C@@H](N(C)C)[C@@H]3[C@@H](O)[C@H]12 [Methacycline hydrochloride] | 0.00318 (active) | 0.0126 (active) | 0.0374 (active) | 0.0389 (active) | 0.0122 (active) | 0.00531 (active) | 0.000703 (active) | 0.00224 (active)
24 | CN(C)CCC=C1c2ccccc2C=Cc2ccccc21 [Cyclobenzaprine hydrochloride] | 0.98 | 0.955 | 0.866 (active) | 0.998 | 0.933 | 0.936 | 1 | 0.853
25 | C(=C\c1ccccc1)/CN1CCN(C(c2ccccc2)c2ccccc2)CC1 [Cinnarizine] | 0.986 | 0.925 | 0.895 | 0.976 | 1.01 | 1 | 0.997 | 0.965
26 | CN(CCOc1ccc(CC2SC(=O)NC2=O)cc1)c1ccccn1 (stereo not drawn) [Rosiglitazone hydrochloride] | 1.02 | 1.08 | 1.01 | 0.975 | 1.06 | 1.04 | 1.02 | 0.993
27 | Nc1nc(=O)c2c([nH]1)NC[C@@H](CNc1ccc(C(=O)N[C@@H](CCC(=O)O)C(=O)O)cc1)N2C=O [Folinic acid calcium salt] | 1 | 0.999 | 1.01 | 1 | 1.01 | 1.04 | 1 | 1
28 | CC1(C)O[C@@H]2C[C@H]3[C@@H]4C[C@H](F)C5=CC(=O)CC[C@]5(C)[C@H]4[C@@H](O)C[C@]3(C)[C@]2(C(=O)CO)O1 [Flurandrenolide] | 1 | 1.01 | 1.03 | 0.996 | 1.06 | 1.07 | 0.996 | 0.986
29 | CCCN(CCC)CCc1cccc2c1CC(=O)N2 [Ropinirole hydrochloride] | 0.997 | 1.02 | 0.976 | 0.985 | 1.03 | 1.04 | 1 | 0.988
30 | O=C(O)c1cc(-c2ccc(F)cc2F)ccc1O [Diflunisal] | 0.983 | 0.997 | 0.899 | 0.984 | 0.999 | 1.07 | 0.973 | 0.943
31 | NC(=O)N1c2ccccc2C=Cc2ccccc21 [Carbamazepine] | 0.997 | 0.996 | 0.999 | 1 | 1 | 1.04 | 0.998 | 0.999
